Source: PubChem BioAssay (National Center for Advancing Translational Sciences (NCATS))
p53 reactivation: restores transcriptional activity of mutant p53. Potency, µM (doses to about 92.2 µM), actives largely listed as activators. 0.063% of 320,000 active. H1299 p53-A138V BP100-luciferase reporter, luminescence, 24 h. AID 504706; active means well fitted activation curve with a large enough effect; inconclusive means small, poorly fitted or top-dose-only effect; inactive means no such curve, though single readings can be large or run the other way; further: nearly all actives have a fitted effect of over 45% in size
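H1299 (p53-null), stable ts p53-A138V + BP100-Luc; 1000 cells/well, Opti-MEM/10% FBS; cpd 4 pt, 1:5; 24 h, 37 deg C, 5% CO2; detection reagent 10 min RT; luminescence.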
KCNH2 WT inh: KCNH2 (human, wildtype) channel inhibition. Q12809. U2OS, BacMam KCNH2, thallium flux FluxOr; hits give low values. activity change, % at 1.84 µM. 0.37% of 340,000 active;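 active means maximum activity change below -70%; inconclusive means maximum activity change between -70% and -50%; inactive means maximum activity change above -50%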
Target sequence (Q12809 whole entry, looked up): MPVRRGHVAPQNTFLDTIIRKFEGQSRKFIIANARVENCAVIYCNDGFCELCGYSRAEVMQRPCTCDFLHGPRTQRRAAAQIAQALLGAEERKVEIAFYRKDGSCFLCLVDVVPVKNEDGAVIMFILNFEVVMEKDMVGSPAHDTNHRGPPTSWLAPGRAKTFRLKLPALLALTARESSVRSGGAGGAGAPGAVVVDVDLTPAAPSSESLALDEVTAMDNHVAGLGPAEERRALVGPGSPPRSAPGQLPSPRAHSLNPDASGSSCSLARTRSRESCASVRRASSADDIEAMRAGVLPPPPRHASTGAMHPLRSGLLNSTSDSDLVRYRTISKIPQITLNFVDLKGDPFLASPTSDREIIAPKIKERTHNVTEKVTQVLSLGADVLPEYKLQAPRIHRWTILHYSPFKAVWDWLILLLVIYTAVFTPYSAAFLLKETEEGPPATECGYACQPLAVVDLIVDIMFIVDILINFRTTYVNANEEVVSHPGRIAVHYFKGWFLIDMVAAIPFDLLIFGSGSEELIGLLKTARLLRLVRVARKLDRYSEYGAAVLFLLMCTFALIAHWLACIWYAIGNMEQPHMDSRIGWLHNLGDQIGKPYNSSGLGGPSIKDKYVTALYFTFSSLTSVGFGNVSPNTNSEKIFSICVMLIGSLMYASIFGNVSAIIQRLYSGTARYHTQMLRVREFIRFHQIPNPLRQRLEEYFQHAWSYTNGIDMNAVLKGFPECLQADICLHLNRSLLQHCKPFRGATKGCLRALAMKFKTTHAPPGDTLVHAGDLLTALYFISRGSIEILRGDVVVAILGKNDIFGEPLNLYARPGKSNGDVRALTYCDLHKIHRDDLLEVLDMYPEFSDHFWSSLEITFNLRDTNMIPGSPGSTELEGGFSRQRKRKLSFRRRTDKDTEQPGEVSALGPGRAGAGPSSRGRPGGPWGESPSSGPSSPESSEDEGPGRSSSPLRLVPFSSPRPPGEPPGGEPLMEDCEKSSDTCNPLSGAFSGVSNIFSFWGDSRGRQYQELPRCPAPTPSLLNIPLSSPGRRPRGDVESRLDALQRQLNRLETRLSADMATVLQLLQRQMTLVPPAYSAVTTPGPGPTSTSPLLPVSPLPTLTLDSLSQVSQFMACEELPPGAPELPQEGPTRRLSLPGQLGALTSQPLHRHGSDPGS
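U2OS cells were transduced with wild-type KCNH2 virus (2.03 x 10^8 / mL) for 4 h at room temperature, then cultured overnight at 37 C. Thallium flux was read with FluxOr dye. Rate constants were normalized to DMSO controls.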
KCNH2 3.1 inh: blocks the human KCNH2 3.1 channel isoform. 0.95% of 340,000 active. activity change, % (tested at about 1.8 µM). U2OS KCNH2 3.1, thallium flux FluxOr; hits give low values;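 active means maximum activity change below -70%; inconclusive means maximum activity change from -70% to -50%; inactive means maximum activity change above -50%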;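 further: thallium influx rate constant from kinetic fluorescence after stimulation buffer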
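Virally transduced U2OS (3.1 isoform, 4 h infection in dark at RT) → overnight 37 C → FluxOr + Red40 in HBSS/HEPES, 45 min → stimulation buffer, 2 min kinetic read → rate constant vs DMSO controls.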
TRPV1 ag: activates the human vanilloid receptor TRPV1; activation, % at 8.33 µM; 0.19% of 320,000 active; AID 540275; TRPV1-expressing cells, Fluo-8 calcium influx, agonist mode; in the data active means activation above about 80%; inconclusive means between about 30% and that limit
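Fluo-8 calcium influx in TRPV1-expressing cells, kinetic read (ex 480/em 520 nm). Compound added and read 3 min for agonist activity, followed by capsaicin at EC20 final and 2 min further read for enhancement.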
ClpP mod: qHTS Assay for Activators of ClpP | 1.9% of 340,000 active | Potency, µM (titrated, usually from 57.5 µM) | purified B. subtilis ClpP, FRET peptide cleavage, 20 min | ATP-dependent Clp protease proteolytic subunit (Bacillus subtilis (strain 168)), P80244; active means well fitted falling curve with a large enough effect; inconclusive means small, poorly fitted or top-dose-only effect; inactive means no such curve, though single readings can be large or run the other way; further: the source files actives as falling curves though it sought activators and does not explain the sign; nearly all actives have a fitted effect of over 65% in size
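Buffer: 100 mM Tris/HCl pH8, 100 mM KCl, 0.05% low protease BSA, 2.5% glycerol, 0.01% Tween-20. ClpP 10 microg/mL final; 20 min RT; delta FRET normalized to ADEP and DMSO controls.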
TRPV1 potentiator: enhances activation of the human vanilloid receptor TRPV1. Q8NER1. TRPV1-expressing cells, Fluo-8 calcium influx, capsaicin EC20 potentiation. potentiation, % at 8.33 µM. 0.02% of 320,000 active. AID 540277; in the data active means potentiation above about 80%; inconclusive means between about 30% and that limit
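Cells expressing TRPV1 were dye-loaded with Fluo-8 and read kinetically: 10 s baseline, 3 min after compound (agonist portion), then 2 min after EC20 capsaicin (allosteric enhancer portion). Calcium-bound dye fluorescence at 480/520 nm.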
A number is an active result; i = inactive; ? = inconclusive; nt = no result shown. Compounds with a hit are over-represented: about 2.6% of the library has one in this group of screens.

SMILES	p53 reactivation	KCNH2 WT inh	KCNH2 3.1 inh	TRPV1 ag	ClpP mod	TRPV1 potentiator
CCOC(=O)C1=C(N)Oc2c(c(=O)oc3ccccc23)C12C(=O)N(C)c1ccccc12 (centres undefined)	i	i	i	i	i	?
COc1cc([C@@H]2c3cc4c(c(O)c3C[C@H]3COC(=O)[C@@H]32)OCO4)cc(OC)c1OC	nt	nt	nt	nt	i	nt
CCOP(=O)(OCC)C(NC(=O)c1cccc(C)c1)C(Cl)(Cl)Cl (centres undefined)	i	i	i	i	i	i
Cc1cccc2nc(-c3ccccc3)c(-c3ccc(CN4CCC(n5c(=O)[nH]c6ccccc65)CC4)cc3)nc12	nt	nt	nt	nt	25.1µM	nt
O=C1CC(c2ccccc2)CC(O)=C1C=NCCN1CCN(C(=O)Cc2ccccc2)CC1 (centres undefined)	i	i	i	i	i	i
O=[N+]([O-])c1ccc(N(CCO)CCO)c2c1no[n+]2[O-]	nt	i	-92.0	nt	i	nt
C=CCN1C(=O)C2(C(C(=O)OCC)=C(N)Oc3ccccc32)c2c1c1ccccc1oc2=O (centres undefined)	i	i	-109.0	i	i	i
C[C@@H]1O[C@@H](O[C@@H]2C=C3CC[C@@H]4[C@@H](CC[C@]5(C)[C@H](c6ccc(=O)oc6)CC[C@@]45O)[C@@]3(C)CC2)[C@H](O)[C@H](O)[C@H]1O	nt	nt	nt	nt	i	nt
O=c1cc(CN2CCNCC2)nc2sccn12	i	i	i	i	i	i
CCOC(=O)c1ccccc1NC(=O)N(Cc1ccc(CC)cc1)Cc1cn[nH]c1-c1ccc(OC)cc1	nt	nt	nt	nt	35.5µM	nt
CCOc1ccccc1-n1c(O)c(C=NCCCn2ccnc2)c(=O)[nH]c1=O	i	i	i	i	i	i
CCOP(=O)(OCC)C(NC(=O)c1cccc([N+](=O)[O-])c1)C(Cl)(Cl)Cl (centres undefined)	i	i	i	i	31.6µM	i
Cc1nc2ccccc2c(=O)n1-c1cccc(C(F)(F)F)c1	nt	i	i	i	28.2µM	i
COc1ccc(C(=O)NCc2cc3ccccc3n2C)cc1	?	i	i	i	i	i
COC(=O)C1=C(c2ccc(F)cc2OCc2ccccc2)C[C@@H]2CC[C@H]1N2C(=O)NCc1ccc([N+](=O)[O-])cc1	i	i	-87.7	i	i	i
CCCCn1c(O)c(C(CC)=Nc2ccc(C(=O)O)cc2)c(=O)[nH]c1=O	i	i	i	i	2.51µM	i
CCOc1ccc(CN2CCCC(C(=O)c3ccccc3OC)C2)cc1 (centres undefined)	i	i	-84	i	nt	i
[Hg+][c]1ccccc1	nt	nt	nt	nt	i	nt
O=c1c2ccccc2nc(/C=C/c2ccccc2F)n1-c1cccc(O)c1	nt	nt	nt	nt	i	nt
CCOc1cc2c(cc1OCC)-n1cccc1C(c1ccc(OC(F)F)cc1)NC2 (centres undefined)	i	i	-81.9	i	i	i
CCOc1ccccc1-n1c(O)c(C=NCCCN(CC)CC)c(=O)[nH]c1=O	i	i	i	i	32µM	i
CCCNC(=O)c1c(N)n(Cc2ccco2)c2nc3ccccc3nc12	i	i	i	i	28µM	i
Cc1ccc(-n2nc(C)cc2NC(=O)COc2cc(C)cc3oc(=O)c4c(c23)CCC4)cc1	i	i	i	i	25.1µM	i
COc1ccccc1CN1CCCC(C(=O)c2ccccc2OC)C1 (centres undefined)	i	i	i	i	nt	i
Cc1cc(OCC(=O)Nc2cc(C)nn2-c2ccccn2)c2c3c(c(=O)oc2c1)CCC3	i	nt	nt	i	nt	i
SMILES	p53 reactivation	KCNH2 WT inh	KCNH2 3.1 inh	TRPV1 ag	ClpP mod	TRPV1 potentiator
O=C1CC=C2C3CC4N(CCC45c4cc(O)c(O)cc4N1C25)CC3=CCBr (centres undefined)	nt	?	i	nt	35µM	nt
COC(=O)C1=C(c2cccc(OC)c2OC)C[C@@H]2CC[C@H]1N2C(=O)NCc1ccc(F)cc1	nt	i	-126.4	nt	i	nt
O=S(=O)(Nc1ccc(-c2nc3ccccc3o2)cc1)c1ccccc1	i	i	i	i	28.2µM	i
CNC(=O)O/N=C/C(C)(C)S(C)=O (centres undefined)	nt	nt	nt	nt	i	nt
Cc1ccc(S(=O)(=O)c2nc(-c3ccccc3Cl)oc2N(C)C2CCN(C)CC2)cc1	i	?	-80.1	nt	i	nt
Cc1ccc2c(c1)CC1(CN2C)C(=O)NC(=O)N(C(C)C)C1=O (centres undefined)	i	i	i	i	i	i
O=C(Cc1c(O)c2ccccc2oc1=O)c1ccc(F)cc1	?	i	i	i	i	i
CCOC(=O)c1ccc(NC(=O)c2cccn(Cc3ccc(C)cc3)c2=O)cc1	nt	nt	nt	nt	i	nt
O=C(Oc1c(Cl)cc(Cl)c2ccccc12)N1CCCCC1	i	i	i	i	i	i
CC(C)OC(=O)c1c(N)n(Cc2ccco2)c2nc3ccccc3nc12	i	i	i	i	14µM	i
COC(=O)C(O)(c1ccc(NC(=O)c2cccs2)c(C)c1)C(F)(F)F (centres undefined)	i	i	i	i	i	i
Cc1ccc(S(=O)(=O)N(C)CCCC(=O)N2CCN(c3ccccn3)CC2)cc1	i	i	i	i	31.6µM	i
CC(C)CNC(=O)c1c(N)n(Cc2ccco2)c2nc3ccccc3nc12	i	i	i	i	22µM	i
C=CCn1c(O)c(C(CC)=Nc2ccc(C(=O)O)cc2)c(=O)[nH]c1=O	i	i	i	i	nt	i
COC(=O)C12CCc3c(ccc4cc(OC)ccc34)C1=CC(=O)C2 (centres undefined)	nt	i	i	nt	28.2µM	nt
COc1ccc(CN2CCN(C(=O)COc3ccc4ccccc4c3)CC2)c(OC)c1	i	i	-92.8	i	i	i
Oc1cc2c(cc1CN1CCN(c3ccccc3F)CC1)OCO2	i	i	i	i	nt	i
COC(=O)c1c(N)n(Cc2ccc(OC)cc2)c2nc3ccccc3nc12	i	i	nt	i	10µM	i
COC(=O)C(O)(c1ccc(N=Cc2ccccc2O)c(C)c1)C(F)(F)F (centres undefined)	i	-112.9	i	i	i	i
Cc1cc(OC(=O)c2cccs2)c2c3c(c(=O)oc2c1)CCCC3	i	i	i	i	i	i
O=C(COc1ccc(Br)cc1)N1CCN(Cc2c[nH]c3ccccc23)CC1	i	-79.9	-71.6	i	i	i
O=C1OC(=O)C2C3CCC(O3)C12 (centres undefined)	i	nt	nt	i	nt	i
CC(C)OP(=O)(c1ccc(N(C)C)cc1)C(O)c1ccc(Br)cc1 (centres undefined)	?	i	i	i	nt	i
Cc1ccc(C(=O)N[C@@H](C)CN2C3=NC[C@@H](Cc4ccccc4)N3C[C@H]2Cc2ccc(O)cc2)cc1Br	i	nt	nt	i	i	i
O=C(Nc1ccc(Br)cc1C(=O)O)c1ccc2c(c1)C(=O)N(Cc1ccccc1)C2=O	?	i	i	i	i	i
O=[N+]([O-])c1cccc(CN2CCN(Cc3ccc(Cl)cc3)CC2)c1	i	i	-83.6	i	nt	i
